Bioassay records (PubChem BioAssay)
Shown are actives, neighbours in structure and some others; about 2% of the full set was active somewhere.
S1P4 agonist – activates the human S1P4 receptor | O95977 | S1P4-expressing cell line, agonist reporter assay | activation, % at 4.98 µM | 220,000 compounds, 0.35% hits; in the data active = activation above about 11%;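 note: 0% = DMSO vehicle and 100% = reference agonist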
EP2 modulator – EP2 receptor (human) modulation; P43116; EP2-expressing cells, cAMP HTRF FRET, PGE2 co-stimulation; induction, % at 25 µM; 260,000 compounds, 0.83% hits; AID 940;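 active = compounds whose cAMP rise, as percent of the full-agonist control response, exceeds 60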;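 note: rat C6 glioma line stably carrying human EP2 under a CMV promoter; the protocol text gives 20 µM as final concentration; 100% = response of wells given 1 µM PGE2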
EP2 antag – inhibitors of human EP2 prostaglandin E2 receptor; P43116; C6 glioma cells expressing human EP2, cAMP TR-FRET; cells stimulated with saturating PGE2; inhibition, % at 25 µM; 260,000 compounds, 0.52% hits; AID 1422;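 active = percent inhibition above 40 after rounding to a whole number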;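 note: rat C6 glioma host cells with rolipram phosphodiesterase inhibitor present; the protocol text gives 20 µM as final concentration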
S1P4 antagonist – antagonists of human S1P4 receptor. 220,000 compounds, 0.26% hits. inhibition, % at 4.98 µM. S1P4-expressing cells, antagonist mode, reporter read-out; in the data active = inhibition above about 29%;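 note: 0% = wells stimulated with agonist and 100% = vehicle wells without agonist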
S1P3 antagonist – S1P3 (human) receptor antagonism; CHO S1P3 NFAT-BLA reporter, FRET fluorescence, antagonist mode; 170,000 compounds, 0.27% hits; inhibition, % at 4.98 µM; Q99500;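 active = inhibition above the plate cutoff, the mean inhibition of test wells on that plate plus 3 SD, cut at about 28% in these data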;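 note: cells challenged with S1P at its EC80 of 0.8 µM; blue over green emission ratio from cleaved BLA substrate after 4 h stimulation; 0% = S1P-stimulated wells and 100% = unstimulated DMSO-only wells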
Target sequence (Q99500 whole entry, looked up): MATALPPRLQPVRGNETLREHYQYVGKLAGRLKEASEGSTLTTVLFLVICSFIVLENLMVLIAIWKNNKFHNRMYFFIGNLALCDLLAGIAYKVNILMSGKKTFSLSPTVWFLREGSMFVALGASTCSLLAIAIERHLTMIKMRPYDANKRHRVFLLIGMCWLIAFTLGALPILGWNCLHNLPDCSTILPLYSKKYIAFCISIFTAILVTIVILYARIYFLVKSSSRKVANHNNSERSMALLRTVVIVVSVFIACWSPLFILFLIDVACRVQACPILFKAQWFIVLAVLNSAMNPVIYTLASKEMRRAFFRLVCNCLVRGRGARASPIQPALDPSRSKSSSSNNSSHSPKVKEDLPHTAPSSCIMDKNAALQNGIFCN
The depositor's hits bear a star; . = not tested or not shown; ! = not active in a repeat.

SMILES	S1P4 agonist	EP2 modulator	EP2 antag	S1P4 antagonist	S1P3 antagonist
OC(CN1CCC2(CC1)CC(O)c1cc(F)ccc1O2)c1ccc2c(c1)OCCO2 (centres undefined)	.	-98	12	.	.
Cc1ccc(S(=O)(=O)n2c(N)nc3ccccc32)cc1	.	32	6	.	.
Cc1ccc(-c2nc3cc(N)ccc3o2)cc1	0	-27	.	0	-31
COC(=O)c1ccc(C(=O)OC)c(NC(=S)N2CCOCC2)c1	3	0	10	-16	-12
CCCCCCn1c(CN2CCC(C)CC2)nc2c1c(=O)n(C)c(=O)n2C	0	63*	6	-11	3
Cc1cccc(-c2n[nH]c(=S)o2)c1	.	36	41*	.	.
CCOC(=O)c1[nH]c(C)c(/C(O)=C2\C(=O)C(=O)N(CCCN3CCOCC3)C2c2cccs2)c1C (centres undefined)	-1	14	88*	0	-10
COc1ccc(C2Oc3ccc(C)cc3C3=C2C(c2ccccc2)n2ncnc2N3)cc1OC (centres undefined)	.	15	13	.	.
CC(=O)/C=C(\C)Nc1ccc(-c2cnc(-c3ccccc3)o2)cc1	1	-26	20	-5	-95
COc1ccc(CN2CCC(O)(c3ccccc3C)CC2)cc1CN(C)C	.	-62	8	.	.
CC(C)Sc1nc2c(c(=O)[nH]c(=O)n2C)n1CCCc1ccccc1	.	71*	9	.	.
Clc1ccc(-c2nnnn2-c2ccc(Cl)cc2)cc1	1	-43	7	-10	-6
COc1ccc(CC(=O)NCCc2nc(-c3ccncc3)n[nH]2)cc1	.	19	.	.	.
O=C(CSc1nnc(-c2ccncc2)o1)N(C1CCCCC1)C1CCCCC1	.	43	12	.	.
CCOC(=O)c1nn(-c2ccccc2)c(C(=O)OCC)c1N	-1	-9	6	-14	13
N#Cc1c(C(F)(F)F)cc(C2CC2)[nH]c1=O	-1	22	9	7	62*
Cc1ccc(-n2nnnc2C(Cl)(Cl)c2nnnn2-c2ccc(C)cc2)cc1	3	-5	91*	1	.
CCn1c(=O)c(C(=O)NCc2cccnc2)c(O)c2ccccc21	0	65*	11	-10	.
CCOc1ccc2[nH]c(=O)c(CN(CC3CCCO3)C(c3nnnn3C3CCCC3)C(C)C)cc2c1 (centres undefined)	.	24	9	.	.
Cc1nc2c(c(=O)[nH]1)CN(C(=O)Cc1ccc(-c3ccccc3)cc1)CC2	.	7	.	.	.
CSc1nc(-c2ccccc2)c2cc(Cl)ccc2n1	-2	62*	7	-13	1
CCCCN(CCCC)C(=O)C1(P(=O)(c2ccccc2)c2ccccc2)CCC1	2	85*	6	-5	7
N#CC(=NCCO)C1=C(O)c2ccccc2C1=O	.	-3	12	.	.
Cc1cc(C)c2cc(C#N)c(SCC(N)=O)nc2c1	.	36	17	.	.
Cc1ccccc1/C=N/Nc1nc2ccccc2[nH]1	0	-95	20	15	1
SMILES	S1P4 agonist	EP2 modulator	EP2 antag	S1P4 antagonist	S1P3 antagonist
O=C(CSc1nnc(-c2ccc(Br)o2)n1Cc1ccccc1)c1ccccc1F	-1	50	8	0	58*
CCNC(=S)NNC(=O)c1cc(-c2cccnc2)nc2ccccc12	1	22	44*	8	-12
CCOC(=O)C1=C(N)n2c(s/c(=C/c3ccco3)c2=O)=C(C(=O)OC)C1c1ccco1 (centres undefined)	1	17	17	-23	81*
CN(C(=O)c1ccc(Br)cc1)c1nnc(-c2ccncc2)s1	.	-4	7	.	.
CCN(CC)c1nc(Oc2ccc(C(=O)OC)cc2)nc(N2CCOCC2)n1	-1	62*	2	-2	9
COc1ccccc1-n1nnnc1SCC(=O)Nc1cccc(C)c1C	.	-94	3	.	.
CCOC(=O)C(C)On1c(-c2ccccc2)nc2ccc([N+](=O)[O-])cc21 (centres undefined)	-3	62*	14	2	.
CC1CN(C)CCC1CCc1ccc(NC(=O)Cn2ncc3ccccc3c2=O)cc1 (centres undefined)	.	-8	13	.	.
Cc1ccc(NC(=O)c2cc3n(n2)C(C(F)(F)F)CC(c2ccco2)N3)cc1F (centres undefined)	.	-2	17	.	.
NC(=O)c1nnn(Cc2cc(Cl)c(C(=O)c3ccc(Cl)cc3)c(Cl)c2)c1N	.	-15	44*	.	.
CC(=O)N(Cc1ccccc1)c1nc(-c2ccccc2)cs1	0	64*	8	-2	7
CCOC(=O)C1=c2s/c(=C\c3ccncc3)c(=O)n2C(N)=C(C(=O)OC)C1c1ccncc1 (centres undefined)	2	39	6	-17	-2
CN1CCC[C@H](C(=O)OCC(=O)[C@]2(O)CC[C@@H]3[C@H]4CCC5=CC(=O)CC[C@@]5(C)[C@@H]4[C@@H](O)C[C@]32C)C1	.	10	53*	.	.
CCc1cc2ccc(OC)cc2nc1SCC(=O)Nc1ccc2c(c1)OCO2	.	76*	12	.	.
CCSc1nc2sc3c(c2c2nnc(SCC(=O)NCc4ccco4)n12)CCCC3	-3	.	49*	3	.
CC(=O)c1ccc(N2CCN(c3ccc(C(F)(F)F)cn3)CC2)cc1	1	32	14	4	77*
COc1ccc(S(=O)(=O)NC(CC(=O)NCCc2ccc(OC)c(OC)c2)c2ccco2)cc1 (centres undefined)	0	-2	13	-20	94*
Cc1nc(SCc2ccc(C(=O)O)cc2)nc2c1CCCC2	0	61*!	6	-3	0
CCOc1ccc(-c2nnn(CC(=O)NC3CCCCC3)n2)cc1	.	-14	13	.	.
Cc1cc(-c2ccccc2)n2ncc(-c3ccccc3)c2n1	0	62*	18	-11	19
Cc1ccc(-c2nn(C(C)(C)C)c3ncnc(NS(=O)(=O)c4ccc([N+](=O)[O-])cc4)c23)cc1	-1	62*	11	3	-10
CCCOc1ccc(/C(O)=C2/C(=O)C(=O)N(CCN(C)C)C2c2ccncc2)cc1 (centres undefined)	36*	.	.	-3	.
Cc1cc(C)c2c(=O)n(CC(=O)Nc3ccc(Cl)cc3)sc2n1	2	-79	98*	24	-5
O=c1c2ccccc2sn1-c1ccccc1	1	-35	118*	9	.
CSc1cnn(-c2ccccc2)c(=O)c1SC	1	3	42*	-3	-6
SMILES	S1P4 agonist	EP2 modulator	EP2 antag	S1P4 antagonist	S1P3 antagonist
COc1ccc(NC(=O)c2c(NC(=O)CNCc3ccco3)sc3c2CCC3)c(OC)c1	2	58	11	-55	70*
CC(=O)NCC1COc2ccccc2O1 (centres undefined)	-1	-5	54*!	-5	-3
Cc1cc(OCc2nnc(SCC(=O)N(C(C)C)C(C)C)o2)ccc1Cl	.	-27	27	.	.
COc1ccc(C(=O)N2CCC(C(=O)Nc3cc(C)ccc3OC)CC2)cc1	.	-13	12	.	.
S=c1nc(-c2ccccc2)[nH]c2ccccc12	-1	28	19	-11	1
C[C@@H]1c2ccccc2Cn2cc3c(c21)C(=O)c1cccc(OP(=O)(O)OCc2ccccc2)c1C3=O	.	25	42*	.	.
CC(C(=O)Nc1ccccc1Br)c1ccc([N+](=O)[O-])cc1 (centres undefined)	-1	10	7	-9	6
CCOC(=O)c1ccc(NC(=O)N2CCCC(c3ncncc3S(C)(=O)=O)C2)cc1 (centres undefined)	.	-1	.	.	.
CCN1/C(=C/c2ccc3cc(C)cc(C)c3[n+]2CC)Sc2cc(C)ccc21	-2	-49	110*	-7	20
CCOc1ccc(S(=O)(=O)N(CC(=O)N2CCCC2)c2ccc(F)cc2)cc1	.	-32	9	.	.
Cc1cc(O)c(C(C)C)cc1C1(c2cc(C(C)C)c(O)cc2C)OC(=O)c2ccccc21	-1	4	76*!	7	6
COc1ccc(NC2=NCC(=O)N2Cc2ccc(F)cc2)cc1	.	-12	11	.	.
COc1ccccc1Oc1nc(-c2ccccc2)cc(C)c1S(C)(=O)=O	0	36	6	-3	.
N#Cc1c(/N=C/c2cccs2)sc2c1CCCCC2	2	24	11	-17	57*
